Records with an inconclusive call do not appear. Entries that show only a call come without a potency. Active and inactive are the calls of the source. The call rests on the fitted dose curve; in most records, active means well fitted curve in the direction sought with a large enough effect; inconclusive means small, poorly fitted or top-dose-only effect, or another doubt; inactive means no such curve, though single readings can be large; an effect the other way counts as inactive or inconclusive.
Each compound was assayed against Tyrosine-protein phosphatase non-receptor type substrate 1 (Homo sapiens) + Leukocyte surface antigen CD47 (Homo sapiens) (UniProt P78324+Q08722) (assay: CD47-SIRPalpha protein protein interaction - Alpha assay qHTS validation (AID 1347059;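 further: bead proximity luminescence from CD47 binding SIRPalpha after compound preincubation with SIRPalpha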)). Conditions: AlphaScreen CD47-His/biotin-SIRPalpha binding, LOPAC; series mostly up to 38.3 µM.
Sequence of Tyrosine-protein phosphatase non-receptor type substrate 1 (Homo sapiens) + Leukocyte surface antigen CD47 (Homo sapiens) (P78324 whole entry, looked up): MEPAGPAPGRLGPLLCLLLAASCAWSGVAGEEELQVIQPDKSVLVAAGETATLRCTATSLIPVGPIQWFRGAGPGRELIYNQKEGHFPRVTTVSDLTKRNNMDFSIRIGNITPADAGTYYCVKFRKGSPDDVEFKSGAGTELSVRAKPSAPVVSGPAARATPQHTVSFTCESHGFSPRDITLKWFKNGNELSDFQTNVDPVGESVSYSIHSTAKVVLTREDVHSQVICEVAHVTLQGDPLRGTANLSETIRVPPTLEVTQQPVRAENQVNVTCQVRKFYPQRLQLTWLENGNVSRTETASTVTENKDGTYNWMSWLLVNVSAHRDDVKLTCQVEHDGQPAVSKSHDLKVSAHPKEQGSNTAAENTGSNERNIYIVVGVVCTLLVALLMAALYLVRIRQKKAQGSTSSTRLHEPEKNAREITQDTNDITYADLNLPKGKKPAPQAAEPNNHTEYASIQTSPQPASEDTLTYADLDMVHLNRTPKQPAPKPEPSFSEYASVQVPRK
Sequence of Tyrosine-protein phosphatase non-receptor type substrate 1 (Homo sapiens) + Leukocyte surface antigen CD47 (Homo sapiens) (Q08722 whole entry, looked up): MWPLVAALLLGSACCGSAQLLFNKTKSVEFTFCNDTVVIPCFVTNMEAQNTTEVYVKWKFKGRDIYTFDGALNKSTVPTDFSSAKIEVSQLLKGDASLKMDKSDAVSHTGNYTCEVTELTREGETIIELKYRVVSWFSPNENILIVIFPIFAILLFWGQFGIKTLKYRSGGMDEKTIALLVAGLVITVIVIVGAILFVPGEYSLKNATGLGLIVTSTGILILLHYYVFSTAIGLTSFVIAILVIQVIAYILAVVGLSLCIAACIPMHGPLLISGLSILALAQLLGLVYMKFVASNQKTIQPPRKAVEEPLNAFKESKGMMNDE
How it was run: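 SIRPalpha-biotin 25 nM + cpd, 30 min RT, dark; add CD47-His 12.5 nM, 30 min; add Ni-NTA/SAV beads 10 ug/mL, 30 min; AlphaScreen. Buffer PBS pH 7.4 + 0.05% IGEPAL CA-630. Non-biotinylated SIRPalpha as control inhibitor.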

SMILES	Potency
CC[C@@H](C)[C@H]1O[C@]2(CC[C@H]1C)C[C@@H]1C[C@@H](CC=C(C)[C@@H](O[C@H]3C[C@H](OC)[C@@H](O[C@H]4C[C@H](OC)[C@@H](O)[C@H](C)O4)[C@H](C)O3)[C@@H](C)C=CC=C3CO[C@@H]4[C@H](O)C(C)=C[C@@H](C(=O)O1)[C@]34O)O2	inactive
O=Nc1ccc2oc(=O)ccc2c1	inactive
CCCCCCCCCCCCCCCCCC(=O)OC(CC(=O)O)C[N+](C)(C)C (stereo not drawn)	inactive
O=S(=O)(c1cccc2c(I)cccc12)N1CCCNCC1	inactive
O=c1[nH]c2cc(C(F)(F)F)ccc2n1-c1cc(C(F)(F)F)ccc1O	inactive
COc1ccccc1CNCCCCCCNCCCCCCCCNCCCCCCNCc1ccccc1OC	inactive
NC[C@H]1O[C@@H](n2cnc3c(N)ncnc32)[C@H](O)[C@@H]1O	inactive
Clc1ccc(N2CCN(Cc3cc4ccccn4n3)CC2)cc1	inactive

The compounds below were run against Parathyroid hormone/parathyroid hormone-related peptide receptor (Homo sapiens) (UniProt Q03431) (assay: qHTS for PTHR1 Agonists: Optimization Screen against the NCGC LOPAC library (AID 1347079;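 further: GloSensor cAMP luminescence in HEK-293 GP2 cells expressing human PTHR1 with IBMX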)). Conditions: HEK293 GP2 PTHR1 GloSensor cAMP luminescence, 1 h; series mostly up to 57.1 µM.
Sequence of Parathyroid hormone/parathyroid hormone-related peptide receptor (Homo sapiens) (Q03431 whole entry, looked up): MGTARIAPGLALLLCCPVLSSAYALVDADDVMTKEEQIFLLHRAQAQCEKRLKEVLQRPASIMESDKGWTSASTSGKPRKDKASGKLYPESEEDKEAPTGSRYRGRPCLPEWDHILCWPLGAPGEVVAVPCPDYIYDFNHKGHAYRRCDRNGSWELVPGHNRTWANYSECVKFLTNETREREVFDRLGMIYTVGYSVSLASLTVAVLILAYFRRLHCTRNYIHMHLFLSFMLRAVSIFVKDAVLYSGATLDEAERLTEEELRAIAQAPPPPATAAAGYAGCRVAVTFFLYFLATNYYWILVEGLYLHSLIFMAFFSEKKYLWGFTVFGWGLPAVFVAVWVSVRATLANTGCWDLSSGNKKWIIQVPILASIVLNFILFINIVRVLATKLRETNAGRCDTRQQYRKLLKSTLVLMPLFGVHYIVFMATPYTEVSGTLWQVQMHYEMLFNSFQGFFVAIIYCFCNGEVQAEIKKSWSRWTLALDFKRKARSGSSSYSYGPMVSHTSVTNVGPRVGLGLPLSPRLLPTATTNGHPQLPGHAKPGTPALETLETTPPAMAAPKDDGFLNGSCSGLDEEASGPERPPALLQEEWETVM
How it was run: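 Signal increase flags agonism. GP2 cells, derived from HEK-293, express human PTHR1 and a GloSensor cAMP construct.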

SMILES	Potency
COc1ccccc1N1CCN(CCCCNS(=O)(=O)c2cccc3c(N(C)C)cccc23)CC1	inactive
C[N+](C)(CCCCCC[N+](C)(C)CCCN1C(=O)c2cccc3cccc(c23)C1=O)CCCN1C(=O)c2cccc3cccc(c23)C1=O	inactive
CC[C@@H](C)[C@H]1O[C@]2(CC[C@H]1C)C[C@@H]1C[C@@H](CC=C(C)[C@@H](O[C@H]3C[C@H](OC)[C@@H](O[C@H]4C[C@H](OC)[C@@H](O)[C@H](C)O4)[C@H](C)O3)[C@@H](C)C=CC=C3CO[C@@H]4[C@H](O)C(C)=C[C@@H](C(=O)O1)[C@]34O)O2	inactive
Fc1cccc(/C=N/N=C/c2cccc(F)c2)c1	inactive
C[C@@H](NC(=O)/C(C#N)=C/c1ccc(O)c(O)c1)c1ccccc1	inactive
O=Nc1ccc2oc(=O)ccc2c1	inactive
CCCCCCCCCCCCCCCCCCNC(=O)OCC(COP(=O)([O-])OCC[n+]1ccsc1)OC (stereo not drawn)	inactive
CCCCCCCCCCCCCCCCCC(=O)OC(CC(=O)O)C[N+](C)(C)C (stereo not drawn)	inactive
CSc1ccccc1N1CCN(CCCCCC(=O)NC2CCCc3ccccc32)CC1 (stereo not drawn)	inactive
O=c1[nH]c2cc(C(F)(F)F)ccc2n1-c1cc(C(F)(F)F)ccc1O	inactive
COc1ccccc1CNCCCCCCNCCCCCCCCNCCCCCCNCc1ccccc1OC	inactive
OCC1O[C@H]([S-])[C@H](O)[C@@H](O)[C@@H]1O.[Au+] (stereo partly drawn)	inactive
CCCCCCCCCCCCCCCCCC(=O)NCC(COP(=O)([O-])OCC[N+](C)(C)C)OCC (stereo not drawn)	inactive
O=C(c1cc(O)c(O)c([N+](=O)[O-])c1)c1ccccc1F	inactive
C#CCN1C(C)=C(C(=O)OC)C(c2cccc([N+](=O)[O-])c2)C(C(=O)OCC)=C1C (stereo not drawn)	inactive
CCCCC/C=C\CC(O)/C=C/c1cccc(CC(O)CCCCO)n1 (stereo not drawn)	inactive
CO/S(=N\S(=O)(=O)c1ccc(Cl)cc1)c1ccc([N+](=O)[O-])cc1 (stereo not drawn)	inactive
O=C(/C=C/c1ccc(O)cc1)c1ccc(O)cc1O	inactive
NC[C@@H]1O[C@H](C23CC4CC(CC(C4)C2)C3)Cc2c1ccc(O)c2O	inactive
NC[C@H]1O[C@@H](n2cnc3c(N)ncnc32)[C@H](O)[C@@H]1O	inactive
OC[C@H]1O[C@@H](n2cnc3c(Nc4ccccc4)ncnc32)[C@H](O)[C@@H]1O	inactive
O=C(O)CCCC[C@@H]1CCSS1	inactive
N#C/C(=C\c1ccc(-c2cc(Cl)ccc2Cl)o1)C(=O)Nc1cccc2ncccc12	inactive
Clc1ccc(N2CCN(Cc3cc4ccccn4n3)CC2)cc1	inactive
CCCCCCCCc1ccc(-c2ccc(C(=O)O)cc2)cc1	inactive
